Out of some 16,000 compounds screened, about 5,800 (36%) were called active. Another 23% or so got no clear call; they are omitted. Calls come from the whole dose curve; as a rule, active = well fitted curve in the direction sought with a large enough effect; inconclusive = small, poorly fitted or top-dose-only effect, or effect the other way; inactive = no such curve, though single readings can be large or run the other way. Some of the results follow.
What follows are compounds tested against Cytochrome P450 2C19 (Homo sapiens) (UniProt P33261) (assay: Cytochrome panel assay with activity outcomes). Details: recombinant CYP, pro-luciferin dealkylation, luminescence, p450-cyp2c19; series mostly up to 57.1 µM.
% is set by controls: 0 for no effect and ±100 for the full control effect.

Cytochrome P450 2C19 (Homo sapiens), sequence (P33261 whole entry, looked up): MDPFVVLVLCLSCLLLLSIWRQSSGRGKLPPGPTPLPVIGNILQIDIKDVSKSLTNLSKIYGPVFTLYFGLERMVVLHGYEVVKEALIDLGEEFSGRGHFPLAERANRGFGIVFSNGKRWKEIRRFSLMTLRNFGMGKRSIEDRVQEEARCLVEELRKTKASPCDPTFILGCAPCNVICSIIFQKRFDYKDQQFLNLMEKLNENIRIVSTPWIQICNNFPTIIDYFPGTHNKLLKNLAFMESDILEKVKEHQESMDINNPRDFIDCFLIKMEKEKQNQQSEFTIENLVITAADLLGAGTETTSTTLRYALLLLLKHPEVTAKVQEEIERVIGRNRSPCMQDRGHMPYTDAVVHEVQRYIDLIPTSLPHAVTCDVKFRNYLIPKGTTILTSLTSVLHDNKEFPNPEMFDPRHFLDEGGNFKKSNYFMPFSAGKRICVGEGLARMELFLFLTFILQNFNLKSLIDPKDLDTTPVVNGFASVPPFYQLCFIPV

Structure (SMILES) | AC50 | activity, negative = inhibition
COc1ccc(C(=O)N2CCC3(CC2)CN(C(=O)Nc2ccccc2)C3)cc1 | inactive | 
CCC(C)[C@H](NC(=O)NC1CCN(Cc2ccccc2)CC1)C(=O)OC (some centres not stated) | inactive | 
CN(C/C=C\c1ccccc1)Cc1cccc2ccccc12 | 501 nM (active) | 
Cc1cccc(CNc2ncnc3ccc(-c4ccoc4)cc23)c1 | 7940 nM (active) | 
CN1CCN(c2nc(-c3cccnc3)nc3ccccc23)CC1 | inactive | 
CC[N+](CC)(CC)CC | inactive | 
Cc1cccc(NC(=O)c2cccc(N3C(=O)C4C5CCC(C5)C4C3=O)c2)c1C (configuration not stated) | inactive | 
CCNC(=O)C1CC(=O)OC12CCCCC2 (configuration not stated) | inactive | 
O=[N+]([O-])c1ccc(Nc2nc(N/N=C\c3ccc4c(c3)OCO4)nc(N3CCCCC3)n2)cc1 | 2240 nM (active) | 
COc1ccc(O[C@H]2C=C[C@@H](c3ccccc3)O[C@H]2COC(=O)CC/C(C)=N\O[C@@H](C)c2cc(-c3c(C)cc(C)cc3C)no2)cc1 | 100 nM (active) | 
C=CC1=C(C)C2=Cc3c(C=C)c(C)c4[n]3[Sn+2][n]3c(c(C)c(CCC(=O)O)c3=CC3=NC(=C4)C(C)=C3CCC(=O)O)=CC1=N2 | inactive | 
Cc1nnc(N(C)C(=O)c2ccccn2)s1 | inactive | 
CC(/C=N/n1c(-c2cccnc2)n[nH]c1=S)=C\c1ccccc1 | 2820 nM (active) | 
NC[C@@H]1O[C@H](c2ccccc2)Cc2c1ccc(O)c2O | 1000 nM (active) | 
COC(=O)c1ccc(C23CC2(C(NP(=O)(c2ccccc2)c2ccccc2)c2ccccc2)C3)cc1 (configuration not stated) | 10000 nM (active) | 
Cc1ccccc1-c1cncnc1Nc1ccc(F)cc1 | 5010 nM (active) | 
Cn1c(=O)c2c(ncn2C[C@@H](O)CO)n(C)c1=O | inactive | 
COc1ccc(-n2c(=O)c(-c3cccs3)nc3cnc(Nc4cccc(OC)c4)nc32)cc1 | inactive | 
CCCNC(=O)OC[C@@H]1O[C@H](CCON=C(C)C)C=C[C@@H]1Oc1ccc(OC)cc1 |  | -39.5% [at 11.4 µM] (inactive)
C/C(CCN1CCc2nc(-c3ccccc3)c(-c3ccccc3)cc2C1)=N\OC[C@@H](C)[C@H](OCc1ccccc1)C(C)C | 1580 nM (active) | 
O=C(/C=C/c1ccc2ccccc2c1)c1ccoc1 | 2000 nM (active) | 

Structure (SMILES) | AC50 | activity, negative = inhibition
C[C@@H](C(=O)Nc1ccc2ccccc2c1)[C@H]1C[C@]1(C)[C@H](NC(=O)Oc1ccc(F)cc1)c1ccccc1 | inactive | 
CC(=O)Nc1ccnc(-c2cccnc2)n1 | inactive | 
O=S(=O)(c1cccc2c(Cl)cccc12)N1CCCNCC1 | inactive | 
Fc1ccc(C2CC(c3ccco3)=NN2c2ccccc2)cc1 (configuration not stated) | 2240 nM (active) | 
Nc1nc(SCc2ccccc2)c2ncn(Cc3ccccc3)c2n1 | 2510 nM (active) | 
CCN(CCCc1ccccc1)CCCc1ccccc1 | inactive | 
COc1cccc(-c2cc(C(F)(F)F)n3ncc(S(=O)(=O)c4ccccc4)c3n2)c1 | inactive | 
Cc1nc(S(=O)(=O)c2cccc(Cl)c2)nc2c1CCC2 | 15800 nM (active) | 
Cc1ccc(NC(=S)Nc2ccc(Br)cc2)cc1 | 562 nM (active) | 
CCO/C(C)=N/n1c2nc3ccccc3nc2c2c(=O)n(CC(C)C)c(C)nc21 | inactive | 
COn1c(SCc2ccc(C)cc2C)nc2ccccc2c1=O | 3550 nM (active) | 
CC(=O)Nc1ccc(S(=O)(=O)NCCc2ccc(F)cc2)cc1 | 5010 nM (active) | 
COCCn1c(=O)c(-c2cccc(C#N)c2)nc2cnc(N3CCN(C)CC3)nc21 | inactive | 
CCCCCCCC/C=C\CCCCCCCC(=O)NCc1ccc(O)c(OC)c1 | inactive | 
Cn1cc[nH]c1=S |  | -32.6% [at 25.6 µM] (inactive)
N/C(CC/C(N)=N/O)=N\O |  | 20.3% [at 11.4 µM] (inactive)
COc1ccccc1-c1cncnc1Nc1ccc(F)cc1 | 5010 nM (active) | 
Cc1ccc(C(c2ccc(C)o2)c2cccc([N+](=O)[O-])c2O)o1 | 3550 nM (active) | 
O=c1cnc2cnc(Oc3cccc(Cl)c3)nc2n1Cc1ccc(F)cc1 | 20000 nM (active) | 
COC(=O)c1cc2c(ccn2-c2ccc(F)cc2)n1C(C)C | 2000 nM (active) | 
C[C@@H](C(=O)Nc1ccc2ccccc2c1)[C@@H]1C[C@@]1(C)[C@@H](NC(=O)c1ccncc1Cl)c1ccccc1 | inactive | 

Structure (SMILES) | AC50 | activity, negative = inhibition
c1cncc(CNc2ncnc3ccc(-c4ccoc4)cc23)c1 | 25.1 nM (active) | 
O=C(CCCc1ccccc1)N1CCN(c2ccc([N+](=O)[O-])cc2)CC1 | 8910 nM (active) | 
CC(C)[C@H](NC(=O)OC(C)(C)C)[C@@H](O)CC(=O)C(C)(C)C |  | -18.4% [at 11.4 µM] (inactive)
COc1ccc(N(C(=O)COc2ccccc2OC)S(=O)(=O)c2ccc(C)cc2)cc1 | 5010 nM (active) | 
Nc1ccccc1C(=O)/C=C\c1ccc2c(c1)OCO2 | 1000 nM (active) | 
C=CCNC(=S)N/N=C/c1ccc(OCc2ccccc2)cc1 | inactive | 
COc1ccccc1CNc1cc(-c2ccccc2OC)ncn1 | 1580 nM (active) | 
CC12CCC(C(=O)Nc3cccc4ccccc34)(C1Br)C2(C)C (configuration not stated) | 8910 nM (active) | 
c1ccc2sc(SCSc3nc4ccccc4s3)nc2c1 | 1260 nM (active) | 
Cc1c(Cl)cccc1NC(=O)c1ccc(-n2ccnc2)nc1 | 44.7 nM (active) | 
COc1ncc2nc(-c3ccc(F)cc3)c(=O)n(C)c2n1 | inactive | 
O=C(O)c1ccccc1C(=O)Nc1cc2c(cc1Br)-c1ccccc1C2=O |  | -19.4% [at 11.4 µM] (inactive)
COc1cc(NC(=O)c2cc(Cl)ccc2Cl)ccc1-c1cc2ccccc2oc1=O | 794 nM (active) | 
O=c1c2ccccc2ncn1CCCSc1ccccc1 | 1410 nM (active) | 
CCCS(=O)(=O)N1CCCC(C(=O)NCCN2CCC(Cc3ccccc3)CC2)C1 (configuration not stated) | inactive | 
CN1CCN(c2ncc3nc(-c4ccccc4)c(=O)n(Cc4cccs4)c3n2)CC1 | inactive | 
Cc1[nH]n2c(=O)c(C#N)c(-c3ccccc3)nc2c1-c1ccccc1 | inactive | 
O=C(c1cnccn1)N1CCC[C@@]2(CCN(C(c3ccccc3)c3ccccc3)C2)C1 | inactive | 
COc1ccc(Oc2ncc3nc(-c4ccc(Cl)cc4)c(=O)n(C)c3n2)cc1 | inactive | 
CCc1ccccc1NC(=O)CSc1nc(-c2ccccc2)nn1C(=O)c1cccc([N+](=O)[O-])c1 | 398 nM (active) | 
